PubChem BioAssay (NCATS)
Records with an inconclusive call do not appear. The source made the active and inactive calls. The call rests on the fitted dose curve; in most records, active means well fitted cell-killing curve with a large enough effect; inconclusive means small, poorly fitted or top-dose-only effect; inactive means flat fitted curve, though single readings scatter.
On the % scale 0 is the no-effect control and ±100 the full control effect.

Assay: Cell Viability - H-4-II-E (AID 543); further: nearly all actives have a fitted effect of over 35% in size
Conditions: H-4-II-E rat hepatoma viability; series mostly up to 92.2 µM; activity change, negative = cytotoxic: at the top concentration
From the text: NIH Chemical Genomics Center [NCGC]
NIH Molecular Libraries Screening Centers Network [MLSCN]
National Institutes of Environmental Health Sciences [NIEHS]
National Toxicology Program [NTP]
We have developed a 1536-well cell-based assay for quantitative high throughput screening (qHTS) against a number of cell lines to determine in vitro cytotoxicity of small molecules. This particular assay uses the H-4-II-E cell line which is derived from rat hepatoma.
NCGC Assay Protocol Summary:
The CellTiter-Glo luminescent cell viability assay (Promega) is a homogeneous method to measure the number of viable cells in culture. The end point readout of this assay is based on quantitation of intracellular ATP, an indicator of metabolic activity, using the luciferase reaction. Luciferase catalyzes the oxidation of beetle Luciferin to oxyluciferin and light in the presence of ATP. The luminescent signal is proportional to amount of ATP present.
Using the CellTiter-Glo luminescent cell viability assay, the amount of cellular ATP was measured in the H-4-II-E cell line with complete culture medium following compound treatment for 40 hours. The assay was performed in opaque white Kalypsys 1536-well plates. In the screen, tamoxifen and doxorubicin were used as positive controls. Library compounds were measured for their ability to cause acute toxicity in the cell line, as reflected by a decrease in intracellular ATP levels, in a concentration-dependent manner. […] AC50 values were determined from concentration-response data modeled with the standard Hill equation.
qHTS protocol fo CellTiter Glo H-4-II-E cellular assay
[Step] [Parameter] [Value] [Description]
1. Reagent; 5 uL; 1500 H-4-II-E cells/well
2. Time; 5 hr; 37 °C incubation
4. Controls; 23 nL; Tamoxifen 0.34 uM to 100 uM & Doxorubicin 0.02 nM to 100 uM
5. Time; 40 hr; 37 °C incubation
6. Reagent; 5 uL; CellTiter Glo reagent
7. Time; 20 min; Room Temperature
8. Detection; Luminescence; Viewlux plate reader
Keywords: cell viability, cytotoxicity, H-4-II-E cell line, luminescence, NTPHTS, NTPHTS_NCGC, NIEHS, EPA, DSSTox, MLSMR, MLSCN, NIH Roadmap, qHTS, NCGC
In the case of `CC(=O)OC(C)=O`, the “activity change, negative = cytotoxic” value is reported as 3.02% (inactive). With `N#CC1(O)CCCCC1` the “activity change, negative = cytotoxic” value was 4.18% (inactive). With `O=C(O)c1cc(Cl)cc(Cl)c1` the “activity change, negative = cytotoxic” value was -9.07% (inactive). With `Cc1ccc(S(=O)(=O)NC2CCCCC2)cc1` the “activity change, negative = cytotoxic” value was -17.6% (inactive). In the case of `CC(=O)c1nccs1`, the “activity change, negative = cytotoxic” value is reported as -0.876% (inactive). In the case of `C=Cc1ccccn1`, the “activity change, negative = cytotoxic” value is reported as -5.69% (inactive). With `CCCOCC(C)O` (stereo not given) the “activity change, negative = cytotoxic” value was -3.57% (inactive). For `NC(N)=S`, the “activity change, negative = cytotoxic” value was -12.4% (inactive). For `Cc1ccc(C#N)cc1`, the “activity change, negative = cytotoxic” value was -8.23% (inactive). For `Cc1cccc(C)c1`, the “activity change, negative = cytotoxic” value was -4.25% (inactive). For `NCCCCCCN`, the “activity change, negative = cytotoxic” value was -8.57% (inactive). With `Cc1c(N)cccc1N` the “activity change, negative = cytotoxic” value was -5.58% (inactive). In the case of `Cc1cccc(C)c1O`, the “activity change, negative = cytotoxic” value is reported as -5.45% (inactive). In the case of `C1CCC2OC2C1` (stereo not given), the “activity change, negative = cytotoxic” value is reported as -1.13% (inactive). For `O=Cc1c(Cl)cccc1Cl`, the “activity change, negative = cytotoxic” value was -0.328% (inactive). With `O=C1CCCCC1` the “activity change, negative = cytotoxic” value was -4.06% (inactive). For `C=C(C)C(=O)OCCCCCC`, the “activity change, negative = cytotoxic” value was 0.905% (inactive). In the case of `COc1ccc(N)c(OC)c1`, the “activity change, negative = cytotoxic” value is reported as -15.5% (inactive). For `Nc1ccc([N+](=O)[O-])c(N)c1`, the “activity change, negative = cytotoxic” value was -14.1% (inactive). With `Fc1ccccc1` the “activity change, negative = cytotoxic” value was 3.59% (inactive). For `Cc1ccc(CO)cc1`, the “activity change, negative = cytotoxic” value was -6.18% (inactive). For `Nc1cc(Cl)c([N+](=O)[O-])cc1O`, the “activity change, negative = cytotoxic” value was -11.9% (inactive). With `CC#N` the “activity change, negative = cytotoxic” value was 1.07% (inactive). In the case of `CCCCC(CC)CO` (stereo not given), the “activity change, negative = cytotoxic” value is reported as 0.137% (inactive). In the case of `Cc1ccc2oc(=O)ccc2c1`, the “activity change, negative = cytotoxic” value is reported as -4.11% (inactive). In the case of `Cc1ccc(C(=O)O)cc1`, the “activity change, negative = cytotoxic” value is reported as 5.16% (inactive). With `O=C(O)c1ccccc1Cl` the “activity change, negative = cytotoxic” value was -9.62% (inactive). In the case of `CCOC(=O)OCC`, the “activity change, negative = cytotoxic” value is reported as -1.43% (inactive). In the case of `C=CCCC`, the “activity change, negative = cytotoxic” value is reported as 0.105% (inactive). For `Nc1cccc(C(F)(F)F)c1`, the “activity change, negative = cytotoxic” value was 9.98% (inactive). For `Nc1cccc2c(=O)[nH][nH]c(=O)c12`, the “activity change, negative = cytotoxic” value was -17.9% (inactive). With `CC(=O)OC(C)C` the “activity change, negative = cytotoxic” value was -3.2% (inactive). In the case of `Nc1nc2ccccc2[nH]1`, the “activity change, negative = cytotoxic” value is reported as 1.32% (inactive). With `Cc1ccccc1C(=O)O` the “activity change, negative = cytotoxic” value was -5.01% (inactive). For `CC(C)=CCl`, the “activity change, negative = cytotoxic” value was 3.74% (inactive). With `C1CCCC1` the “activity change, negative = cytotoxic” value was -5.74% (inactive). With `CCC(C)(C)C` the “activity change, negative = cytotoxic” value was -4.36% (inactive). With `C=C(C)OC(C)=O` the “activity change, negative = cytotoxic” value was -3.25% (inactive). In the case of `N#Cc1ccccc1`, the “activity change, negative = cytotoxic” value is reported as -6.41% (inactive). In the case of `CC=C(Cl)Cl`, the “activity change, negative = cytotoxic” value is reported as 0.818% (inactive).
